Compound activity: PubChem, National Center for Advancing Translational Sciences (NCATS)
Most compounds without a hit are left out; they make up all but 7.3% or so of the library.
HCV inh = qHTS Assay for Inhibitors of Hepatitis C Virus (HCV) | Potency, µM (series often up to 41.8 µM), inactives show top-dose activity change, negative = inhibition, actives largely listed as inhibitors | Huh7.5.1 HCVcc-Cre infection, luciferase reporter, 44 h | hit rate 3.4% among 340,000 | AID 651820, 2012; also: potency is read from the fitted curve at half-maximal effect
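Infectious HCVcc-Cre (~0.5 moi) was added to cells just after compound, with cells seeded 4 h earlier at 1,000 per well. Luciferase activity after 44 h culture reported infection; substrate was incubated 15 min at room temperature before reading.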
AmpC no deterg = qHTS Inhibitors of AmpC Beta-Lactamase (assay without detergent); hit rate 0.52% among 330,000; Potency, µM (top dose mostly 57.1 µM), without a hit: at the top dose activity change, negative = inhibition, actives largely listed as inhibitors; AmpC nitrocefin hydrolysis, absorbance 480 nm, 0.0001% Triton;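 also: potency is read from the fitted curve at half-maximal effect; plate controls were no compound for no effect and no enzyme for full effect; nearly all actives have a fitted effect of over 20% in size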
Target sequence (P00811 whole entry, looked up): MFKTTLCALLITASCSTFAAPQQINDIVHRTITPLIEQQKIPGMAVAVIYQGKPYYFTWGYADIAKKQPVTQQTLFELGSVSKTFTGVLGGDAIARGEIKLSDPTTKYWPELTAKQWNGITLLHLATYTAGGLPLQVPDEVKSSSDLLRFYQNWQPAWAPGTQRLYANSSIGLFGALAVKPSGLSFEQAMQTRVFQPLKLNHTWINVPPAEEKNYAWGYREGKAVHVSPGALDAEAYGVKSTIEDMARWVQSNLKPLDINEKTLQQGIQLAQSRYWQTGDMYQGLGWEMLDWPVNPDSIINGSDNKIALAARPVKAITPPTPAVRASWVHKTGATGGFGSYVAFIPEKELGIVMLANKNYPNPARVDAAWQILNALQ
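AmpC (5.3 nM in the dispensed reagent) in 20 mM phosphate pH 7.0 with 0.01% (detergent screen) or 0.0001% Triton X-100 was preincubated with compounds for 15 min at room temperature. Nitrocefin was then added from an 800 uM solution, and hydrolysis was followed at 480 nm.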
FMDV antiviral = High Throughput Screening for Foot and Mouth Disease Virus Antivirals. FMDV antiviral cell-based qHTS. Potency, µM (top dose mostly 57.9 µM), without a hit: top-dose activity change, negative = inhibition, hits mostly inhibitors. hit rate 1.2% among 410,000; calls by dose curve; tested in HEK293T cells; also: read-out not given here; potency is read from the fitted curve at half-maximal effect; nearly all actives have a fitted effect of over 45% in size
HCMV inh = qHTS Assay for inhibitors of the human cytomegalovirus (HCMV). HFF cells, HCMV-luciferase reporter, 72 h; active compounds read low. activity change, negative = inhibition, % at 57.5 µM. hit rate 4.5% among 410,000; in the data active = activity change below about -60%; inconclusive = no clear call, values can overlap the other calls; inactive = above about -39%
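Human foreskin fibroblasts infected with luciferase-reporter HCMV at MOI 1 PFU/cell, compounds at two doses. Luciferase measured 72 h post infection; normalized to buffer-only basal and Salinomycin (10uM) controls.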
AmpC detergent = qHTS Inhibitors of AmpC Beta-Lactamase (assay with detergent). AmpC hydrolysis of nitrocefin, absorbance 480 nm, 0.01% Triton. Potency, µM (series often up to 114 µM), without a hit: at the top dose activity change, negative = inhibition, actives largely listed as inhibitors. hit rate 0.041% among 370,000. AID 485294, 2010;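 also: potency is read from the fitted curve at half-maximal effect; 0% = no-compound wells and -100% = no-enzyme wells; nearly all actives have a fitted effect of over 25% in size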
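AmpC (5.3 nM in the dispensed reagent) in 20 mM phosphate pH 7.0 with 0.01% (detergent screen) or 0.0001% Triton X-100 was preincubated with compounds for 15 min at room temperature. Nitrocefin was then added from an 800 uM solution, and hydrolysis was followed at 480 nm.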
An asterisk follows results filed as active; ? = inconclusive; nt = no result shown; + = active, no number. Unless noted, calls follow the shape of the dose curve; as a rule, active = well fitted curve in the direction sought with a large enough effect; inconclusive = small, poorly fitted or top-dose-only effect, or another doubt; inactive = no such curve, though single readings can be large; an effect the other way counts as inactive or inconclusive. Unless noted, % is scaled to controls: 0 for no effect and ±100 for the full control effect.

SMILES	HCV inh	AmpC no deterg	FMDV antiviral	HCMV inh	AmpC detergent
O=P1(c2ccccc2)Nc2ccccc2N1c1ccccc1 (stereo unspecified)	-2.1%	nt	-5.0%	-64.0*	nt
CN(Cc1ccccc1)Cc1cc(=O)oc2ccccc12	nt	nt	18.2%	19.0	nt
Cc1ccc(C)c(NC(=O)CN(C)C(=O)c2ccccc2OCc2ccc(Cl)cc2)c1	?	21.2%	-28.4%	-32.2	-10.7%
COc1ccc(S(=O)(=O)Nc2ccccc2OC)cc1C	11.4%	-55.8%	nt	10.6	?
COc1ccc2c(c1OC)C(=O)OC2N1C(=O)CC[C@H]1C(=O)Nc1ccc(F)cc1F (stereo partly specified)	0.562µM*	-0.9%	-16.7%	18.2	?
COC(=O)[C@@H]1CCCN1C(=O)c1c(OC)cc(=O)n2c1CCN(Cc1ccc3c(c1)OCCO3)CC2	nt	nt	-6.4%	nt	nt
Cc1ccc(C)c(NC(=O)C(Cc2ccccc2)N2Cc3ccccc3C2=O)c1 (stereo unspecified)	nt	nt	?	-89.8*	-4.0%
Cc1ccc(C2(C)NC(=O)N(CC(=O)Nc3cc(S(=O)(=O)N4CCOCC4)ccc3C)C2=O)cc1 (stereo unspecified)	7.3%	-0.2%	-24.8%	-101.1*	-14.0%
NS(=O)(=O)c1ccc(CCNc2ncnc3c2cnn3-c2cccc(Cl)c2)cc1	nt	nt	?	-23.4	9.1%
N#CC(c1cccc(Cl)c1)c1ccc2c(C(F)(F)F)cc(C(F)(F)F)nc2n1 (stereo unspecified)	2.82µM*	nt	5.01µM*	-103.7*	0.6%
Oc1ccc(-c2cnccn2)cc1CN1CCN(C2CCCCC2)CC1	nt	nt	-9.3%	nt	nt
CCCN1CCN(CCCNC(=O)CN2C(=O)c3cccnc3Oc3ccc(C)cc32)CC1	4.0%	-3.7%	-12.3%	-31.9	0.1%
N#Cc1cc2c(nc1SCC(=O)Nc1ccc(Cl)c(C(F)(F)F)c1)C1CCN2CC1	nt	nt	0.0%	-68.4*	2.6%
CCc1cccc(-n2c(=O)c3cccnc3n2CC(=O)NCc2ccccc2Cl)c1	nt	nt	6.1%	3.8	-1.5%
CCCS(=O)(=O)NC(=O)C1(C)CCCN(C(=O)CCc2cccs2)C1 (stereo unspecified)	nt	nt	-0.3%	-13.2	nt
CC(C)[C@H](NC(=O)[C@H]1N2C(=O)c3ccccc3C2SC1(C)C)C(=O)NCc1ccco1 (stereo partly specified)	2.4%	-17.3%	3.1%	+	0.8%
COc1ccc(-n2c(CNC(=O)c3cccc(OC)c3OC)nnc2SC)cc1	nt	nt	-4.5%	nt	nt
Cc1cccc(OCC(=O)Nc2ccc(Cl)c(-c3nc4ncccc4o3)c2)c1C	nt	nt	-25.4%	-23.0	12.8%
C#CCN(C[C@@H]1[C@@H](OC(=O)NC2CCCC2)[C@@H](OC(=O)NC2CCCC2)Cn2c(=O)ccc(=O)n21)S(=O)(=O)c1ccc(C)cc1	nt	nt	?	-101.4*	nt
CCc1ccc(Sc2cc(C(=O)NCCCN3CCC(C)CC3)c3ccccc3n2)cc1	nt	nt	-20.2%	-77.1*	3.4%
COc1ccc(CC2(CO)CCN(CC3=Cc4cc(Cl)ccc4OC3)CC2)cc1	4.47µM*	99.6%	?	?	?
COc1cccc(NC(=O)COc2cc(O)c3c(c2)OC(C)(C)CC3=O)c1	-94.2%	-36.6%	-1.5%	44.1	?
Cc1c(CCCl)c(Cl)n2c(nc3ccccc32)c1C#N	?	nt	3.55µM*	-98.7*	nt
Cn1c(=O)c2cc(NC(=S)NCc3ccccc3F)ccc2n1Cc1cccc(C(F)(F)F)c1	nt	nt	-9.6%	-68.9*	nt
O=C(Nc1cccc(OC(F)(F)F)c1)c1cnc(N2CCN(Cc3cccc(C(F)(F)F)c3)C2=O)o1	nt	nt	nt	-9.6	nt
CCN(CC)S(=O)(=O)c1ccc(/C=C/C(=O)Nc2ccc(F)c(F)c2F)cc1	1.41µM*	-55.6%	?	-64.1*	-1.1%
CC(C)Nc1nc(-c2ccccn2)nc(-c2ccccc2)c1C#N	8.4%	-10.2%	-15.2%	-67.3*	?
O=C(CSc1nc(=O)n(Cc2cccnc2)c2c1CCC2)Nc1cccc(Cl)c1	nt	nt	0.0%	13.6	0.3%
O=C(Cc1ccc(Cl)cc1)Nc1ccc(Cl)cn1	-8.8%	-31.6%	10.9%	4.3	-11.0%
